High-throughput results: PubChem, NMMLSC
Bead autofluor: flagged as autofluorescent in microsphere protease counterscreen | hit rate 3.1% among 360,000 | fluorescence intensity (test concentration not listed) | compound autofluorescence counterscreen, microsphere flow cytometry; active compounds read high | AID 624483; in the data active = fluorescence intensity above about 16000; inconclusive = no clear call, values can overlap the other calls
BoNT-F LC inh: blocks Botulinum neurotoxin F light chain protease; inhibition, % at 10 µM; hit rate 0.22% among 360,000; Multiplex microsphere protease cleavage assay, flow cytometry; in the data active = inhibition above about 35%, passing the limit was not always enough; inconclusive = no clear call, values can overlap the other calls; note: plate controls were buffer without enzyme for full effect and enzyme alone for no effect
Anthrax LF inh2: blocks Bacillus anthracis lethal factor protease; P15917; multiplex microsphere protease cleavage assay, LF; inhibition, % at 10 µM; hit rate 0.12% among 360,000; AID 588501; note: plate controls were buffer without enzyme for full effect and enzyme alone for no effect
BoNT A protease: blocks Botulinum neurotoxin A light chain protease; multiplex microsphere protease substrate cleavage, flow cytometry; inhibition, % at 10 µM; hit rate 0.17% among 360,000; note: plate controls were buffer without enzyme for full effect and enzyme alone for no effect
The depositor's hits bear a star; ? = inconclusive. Hits are enriched below; roughly 3.5% of the tested compounds scored in any of these assays. Cut-off read from the data, not from the text of the source, unless noted: active = inhibition above about 30%; inconclusive = no clear call, values can overlap the other calls; inactive = below that.

SMILES	Bead autofluor	BoNT-F LC inh	Anthrax LF inh2	BoNT A protease
CCOC(=O)c1cc(C#N)c(N2CCCNCC2)nc1C(F)(F)F	3398	31.6	4.9	1.2
COc1ccc(Cl)cc1NC(=O)C(C)Sc1n[nH]c(N)n1 (stereo not drawn)	2474	5.4	-1.0	0.2
Cc1ccc(NS(=O)(=O)c2cccc(C(=O)NNC(=O)c3ccco3)c2)c(C)c1	4342	-2.8	-3.3	0.6
CCC1(c2ccccc2)NC(=O)N(CC(=O)Nc2ccc(S(N)(=O)=O)cc2)C1=O (stereo not drawn)	3675	8.9	13.4	-1.6
O=C(NC(=S)NNC(=O)c1cccs1)c1ccco1	23561*	-1.8	-1.3	-2.7
O=C(Nc1ccc2c(c1)OCO2)C1(S(=O)(=O)c2ccc(Cl)cc2)CC1	24545*	-7.7	-3.4	-3.4
CCOc1cc2[nH]c(=S)n(Cc3ccc(C)o3)c(=O)c2cc1OCC	17111*	-4.8	-5.1	?
O=C(Nc1ccon1)c1cc2ccccc2oc1=O	20901*	-1.8	-1.7	-1.0
O=C(NC1CCCC1)c1ccc(CSCc2ccccc2F)o1	23171*	-0.1	0.7	1.9
COc1ccc(NS(=O)(=O)c2ccc(SC)cc2)c(OC)c1	21230*	1.7	0.6	6.0
COc1ccc2c(c1OC)C(=O)OC2C/C(=N\NC(N)=O)c1ccccc1 (stereo not drawn)	4181	-3.0	-4.1	-0.7
O=C(Nc1ccsc1C(=O)O)c1ccccc1	3038	1.9	3.7	0.4
O=C(CCc1ccc(S(=O)(=O)N2CCOCC2)cc1)N1CCCC1	23425*	-3.2	-2.0	?
Cc1ccc(NC(=O)Nc2ccc(C(=O)N3CCOCC3)cc2)cc1	5896	4.5	3.5	0.3
O=C(COC(=O)c1ccc(Cl)nc1)Nc1cc(S(=O)(=O)N2CCOCC2)ccc1Cl	6555	-8.8	7.0	-0.7
Cc1ccc(NC(=O)c2c(C(F)(F)F)nn(C)c2SCc2cccc(C(F)(F)F)c2)cc1C	16554*	-7.9	-5.2	-1.5
Cc1ccc2c(c1)CC1(CN2C)C(=O)NC(=O)N(c2cc(C)ccc2C)C1=O (stereo not drawn)	22449*	2.7	-1.0	1.3
O=C(NCCCN1CCCC1=O)NC1CCCCC1	4023	-5.5	2.3	0.0
Cc1cc(C)n2nc(SCC(=O)NC3CCCC(C)C3C)nc2n1 (stereo not drawn)	5772	-17.8	-1.8	-7.5
COc1ccc(C(C)NC(=O)c2ccoc2C)cc1OC (stereo not drawn)	24236*	-6.2	-1.8	-3.9
C=CCN1C(=O)C(C(C)CC)NC1=S (stereo not drawn)	18817*	7.7	-5.2	?
c1ccc(-c2noc(CN3CCN(c4ccccc4)CC3)n2)cc1	5649	0.0	0.8	-0.4
CCc1ccc(C(=O)C[n+]2cccc3cc(OC)ccc32)cc1	5149	-21.0	0.9	-2.2
CC(=O)Nc1ccc(SCc2c(C)noc2C)cc1	3175	27.2	29.7*	-0.4
CCOc1ccc2[nH]c(=O)c(C(c3nnnn3C3CCCCC3)N3CCN(C)CC3)cc2c1 (stereo not drawn)	8586	3.1	5.7	1.3
SMILES	Bead autofluor	BoNT-F LC inh	Anthrax LF inh2	BoNT A protease
Cc1cc(C(F)(F)F)nn1Cc1n[nH]c(=S)n1-c1cccc(Cl)c1	15165	6.8	-2.7	4.6
COc1ccccc1N1CCN(Cc2ccc(Br)cc2)CC1	3715	6.2	-8.3	-3.3
O=C(CCc1ccc(S(=O)(=O)N2CCOCC2)cc1)NCCc1ccccn1	21908*	-2.1	-1.8	?
CC1CCN(C(=O)C2COc3ccccc3O2)CC1 (stereo not drawn)	8617	-1.3	10.8	0.1
O=C(O)C(Cc1ccccc1N(CCO)CCO)N1C(=O)c2ccccc2C1=O (stereo not drawn)	3704	-1.7	-5.9	-0.6
C=C(C)C1CC=C(C)/C(=N/NC(=O)CNc2ccc(OCC)cc2)C1 (stereo not drawn)	21006*	-0.1	-13.2	?
CCOc1ccc(-c2cc(C(=O)N3CCN(C)CC3)c3ccccc3n2)cc1	23119*	1.2	1.2	1.6
Cc1nc(C)c(C(=O)Nc2ccccc2-c2ccccc2)o1	23592*	0.6	-0.7	-0.3
CCc1c(C2(O)CCCCC2)[nH]c2cnccc12	3412	-10.2	-3.8	-0.2
Cc1cc(C)n(-c2ccc(OCC(=O)O)nn2)n1	23964*	-3.2	-1.0	-2.1
CN1CCN(C(=O)CN(Cc2ccccc2)S(C)(=O)=O)CC1	22469*	0.3	1.1	0.0
Cc1ccc(C2(CC(=O)O)CCOC(C)(C)C2)cc1 (stereo not drawn)	19797*	1.7	0.7	?
COc1cc(OC)c(OC)cc1CNC1CCCCCC1	18257*	2.5	1.3	4.0
